Columns and labels:
Test in all cases: PBM binding z-score (relative to random genomic background probes); higher = stronger binding; sequences stand for … in GC…GCGATTGACAGCGTAGAATGAAGG
[1] = system: FXR:RXRa (NR concentration 270 nM, RXRa partner concentration 90 nM)
Procedure, shortened: (§1)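 Ligand-free nuclear receptor dimers were bound for 1 h to custom Agilent 4×180K protein-binding microarrays. Detection used antibodies against each partner (one per run). Binding z-scores rest on regression-normalized fluorescence, with random background probes as the reference.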

[2] = system: LXRa:RXRa (NR concentration 270 nM, RXRa partner concentration 90 nM)
Procedure, shortened: as §1

[3] = system: LXRa homodimer (NR concentration 270 nM)
Procedure, shortened: as §1

[4] = system: LXRb:RXRa (NR concentration 270 nM, RXRa partner concentration 90 nM)
Procedure, shortened: as §1

[5] = system: LXRb homodimer (NR concentration 270 nM)
Procedure, shortened: as §1

[6] = system: PPARa:RXRa (NR concentration 270 nM, RXRa partner concentration 90 nM)
Procedure, shortened: as §1

[7] = system: PPARg:RXRa (NR concentration 180 nM, RXRa partner concentration 90 nM)
Procedure, shortened: as §1

[8] = system: PPARg:RXRa 270nM:90nM, anti-RXR (NR concentration 270 nM, RXRa partner concentration 90 nM)
Procedure, shortened: as §1

[9] = system: PPARg:RXRa 30nM:10nM, anti-RXR (NR concentration 30 nM, RXRa partner concentration 10 nM)
Procedure, shortened: as §1

[10] = system: PPARg:RXRa 90nM:30nM, anti-RXR (NR concentration 90 nM, RXRa partner concentration 30 nM)
Procedure, shortened: as §1

[11] = system: PPARg:RXRa DBDmut IVT, anti-RXR (DBD mutation: RXRa K156A/R161A, NR concentration 270 nM, RXRa partner concentration 90 nM)
Procedure, shortened: as §1

[12] = system: PPARg:RXRa IVT, anti-PPARg (NR concentration 270 nM, RXRa partner concentration 90 nM)
Procedure, shortened: as §1

[13] = system: PPARg DBDmut:RXRa IVT, anti-PPARg (DBD mutation: PPARg1 K132A/R137A, NR concentration 270 nM, RXRa partner concentration 90 nM)
Procedure, shortened: as §1

[14] = system: PPARg DBDmut IVT, anti-PPARg (DBD mutation: PPARg1 K132A/R137A, NR concentration 270 nM)
Procedure, shortened: as §1

[15] = system: PPARg homodimer (NR concentration 180 nM)
Procedure, shortened: as §1

[16] = system: PXR:RXRa (NR concentration 270 nM, RXRa partner concentration 90 nM)
Procedure, shortened: as §1

[17] = system: PXR homodimer (NR concentration 270 nM)
Procedure, shortened: as §1

[18] = system: RARa:RXR (NR concentration 270 nM, RXRa partner concentration 90 nM)
Procedure, shortened: as §1

[19] = system: RARa homodimer (NR concentration 270 nM)
Procedure, shortened: as §1

[20] = system: RARb:RXRa (NR concentration 270 nM, RXRa partner concentration 90 nM)
Procedure, shortened: as §1

## TTACCAAGGTGAAGCTCGTTGATCCCTCTGTAGA
[1]
  PBM binding z-score: 0.0851
[2]
  PBM binding z-score: -0.0821
[3]
  PBM binding z-score: -1.1
[4]
  PBM binding z-score: -0.274
[5]
  PBM binding z-score: -1.24
[6]
  PBM binding z-score: 1.09
[7]
  PBM binding z-score: -0.0345
[8]
  PBM binding z-score: 0.378
[9]
  PBM binding z-score: 0.125
[10]
  PBM binding z-score: 0.429
[11]
  PBM binding z-score: 1.63
[12]
  PBM binding z-score: 2.34
[13]
  PBM binding z-score: -0.257
[14]
  PBM binding z-score: -0.63
[15]
  PBM binding z-score: -0.515
[16]
  PBM binding z-score: -0.27
[17]
  PBM binding z-score: -0.88
[18]
  PBM binding z-score: 0.172
[19]
  PBM binding z-score: -0.72
[20]
  PBM binding z-score: 1.29

## ACTATTAGTTGACTTAGGGCAACCTATACGACGC
[1]
  PBM binding z-score: 0.173
[2]
  PBM binding z-score: 0.433
[3]
  PBM binding z-score: 0.321
[4]
  PBM binding z-score: 0.316
[5]
  PBM binding z-score: 0.731
[6]
  PBM binding z-score: 0.252
[7]
  PBM binding z-score: 1.02
[8]
  PBM binding z-score: 0.258
[9]
  PBM binding z-score: 0.33
[10]
  PBM binding z-score: 0.444
[11]
  PBM binding z-score: 0.195
[12]
  PBM binding z-score: 0.726
[13]
  PBM binding z-score: 1.42
[14]
  PBM binding z-score: 1.54
[15]
  PBM binding z-score: 0.623
[16]
  PBM binding z-score: 0.356
[17]
  PBM binding z-score: 0.265
[18]
  PBM binding z-score: 0.516
[19]
  PBM binding z-score: 0.697
[20]
  PBM binding z-score: 0.924

## TGAATGAGGTTAAAGATCAGGGAACGTGGCGTCG
[1]
  PBM binding z-score: 3.08
[2]
  PBM binding z-score: 2.42
[3]
  PBM binding z-score: -0.304
[4]
  PBM binding z-score: 1.71
[5]
  PBM binding z-score: 0.375
[6]
  PBM binding z-score: 4.63
[7]
  PBM binding z-score: 5.54
[8]
  PBM binding z-score: 6.57
[9]
  PBM binding z-score: 4.6
[10]
  PBM binding z-score: 6.57
[11]
  PBM binding z-score: 2.04
[12]
  PBM binding z-score: 3.27
[13]
  PBM binding z-score: 0.612
[14]
  PBM binding z-score: 0.495
[15]
  PBM binding z-score: 1.15
[16]
  PBM binding z-score: 1.99
[17]
  PBM binding z-score: 0.0833
[18]
  PBM binding z-score: 3.37
[19]
  PBM binding z-score: 0.135
[20]
  PBM binding z-score: 1.97

## CCTACTGGGCCAAAAAGGTCCTTGATGCCGATAA
[1]
  PBM binding z-score: -0.386
[2]
  PBM binding z-score: -0.565
[3]
  PBM binding z-score: -0.584
[4]
  PBM binding z-score: -0.39
[5]
  PBM binding z-score: -0.811
[6]
  PBM binding z-score: 0.631
[7]
  PBM binding z-score: 0.195
[8]
  PBM binding z-score: 0.889
[9]
  PBM binding z-score: -0.0812
[10]
  PBM binding z-score: 0.211
[11]
  PBM binding z-score: 3.01
[12]
  PBM binding z-score: 2.44
[13]
  PBM binding z-score: -0.992
[14]
  PBM binding z-score: -1.33
[15]
  PBM binding z-score: -0.196
[16]
  PBM binding z-score: -0.29
[17]
  PBM binding z-score: -0.721
[18]
  PBM binding z-score: -0.161
[19]
  PBM binding z-score: -0.376
[20]
  PBM binding z-score: 0.177

## GCTGCTAGGTCAACTGATGGACAGCTAAAGCTCG
[1]
  PBM binding z-score: 3.98
[2]
  PBM binding z-score: 2.38
[3]
  PBM binding z-score: -0.308
[4]
  PBM binding z-score: 1.66
[5]
  PBM binding z-score: 0.0379
[6]
  PBM binding z-score: 3.46
[7]
  PBM binding z-score: 2.8
[8]
  PBM binding z-score: 2.99
[9]
  PBM binding z-score: 0.269
[10]
  PBM binding z-score: 1.92
[11]
  PBM binding z-score: 4.96
[12]
  PBM binding z-score: 4.05
[13]
  PBM binding z-score: -0.737
[14]
  PBM binding z-score: -0.4
[15]
  PBM binding z-score: 0.547
[16]
  PBM binding z-score: 1.05
[17]
  PBM binding z-score: -0.677
[18]
  PBM binding z-score: 1.9
[19]
  PBM binding z-score: -0.785
[20]
  PBM binding z-score: 4.12

## TCTCGGAGGACACGAAGGTCAGAGCGTTCCAGAG
[1]
  PBM binding z-score: 1.4
[2]
  PBM binding z-score: 1.13
[3]
  PBM binding z-score: 0.0459
[4]
  PBM binding z-score: 0.874
[5]
  PBM binding z-score: -1.15
[6]
  PBM binding z-score: 2.05
[7]
  PBM binding z-score: 0.373
[8]
  PBM binding z-score: 1.63
[9]
  PBM binding z-score: 2.34
[10]
  PBM binding z-score: 2.05
[11]
  PBM binding z-score: 1.02
[12]
  PBM binding z-score: 1.49
[13]
  PBM binding z-score: -0.71
[14]
  PBM binding z-score: -1.07
[15]
  PBM binding z-score: 1
[16]
  PBM binding z-score: 1.87
[17]
  PBM binding z-score: 0.555
[18]
  PBM binding z-score: 1.84
[19]
  PBM binding z-score: -0.476
[20]
  PBM binding z-score: 3.4

## CAAACTAGGTCAAAGGTTAAAGTCGAGCCAACCA
[1]
  PBM binding z-score: 7.41
[2]
  PBM binding z-score: 5.99
[3]
  PBM binding z-score: 2.37
[4]
  PBM binding z-score: 5.56
[5]
  PBM binding z-score: 1.22
[6]
  PBM binding z-score: 7.61
[7]
  PBM binding z-score: 13.6
[8]
  PBM binding z-score: 11.3
[9]
  PBM binding z-score: 13
[10]
  PBM binding z-score: 13.7
[11]
  PBM binding z-score: 8.92
[12]
  PBM binding z-score: 9.36
[13]
  PBM binding z-score: 6.93
[14]
  PBM binding z-score: 5.38
[15]
  PBM binding z-score: 5.15
[16]
  PBM binding z-score: 5.99
[17]
  PBM binding z-score: 0.433
[18]
  PBM binding z-score: 8.12
[19]
  PBM binding z-score: 2.07
[20]
  PBM binding z-score: 5.01

Source: the supplement of paper PMC6555819
